Read-out in test [1]: Vascular endothelial growth factor receptor 2 (Homo sapiens) (UniProt P35968)
The experiment in a line: BSK_4H_VEGFRII: BioMAP Diversity Plus: 4H Assay for Vascular endothelial growth factor receptor 2 (VEGFR2) Biomarker Activity (AID 2283031).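 For AC50: cell-surface VEGFR2 protein level quantified by ELISA.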 The note with it: primary human endothelial cells (HUVEC); actives raise or lower the signal. Summed up:
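Primary human umbilical vein endothelial cells in the BioMAP 4H system were dosed with test chemical, and 24 h later VEGFRII was measured by ELISA. Activity was fitted bidirectionally against DMSO as negative control and baseline.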

Read-out in test [2]: Human Leukocyte Antigen - DR isotype (HLADR), HLA-DRA (gene 3122)
The experiment in a line: BSK_BE3C_HLADR: BioMAP Diversity Plus: BE3C Assay for Human Leukocyte Antigen - DR isotype (HLADR) Biomarker Activity (AID 2283032). The note with it: primary human bronchial epithelial cells; actives raise or lower the signal. Summed up: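 Signal came from an ELISA for HLA-DR in human bronchial epithelial primary cells harvested 24 h after treatment; gain- and loss-of-signal fitting used DMSO controls as reference.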

Read-out in test [3]: Vascular cell adhesion molecule 1 (VCAM1), VCAM1 (gene 7412)
The experiment in a line: BSK_4H_VCAM1: BioMAP Diversity Plus: 4H Assay for Vascular cell adhesion molecule 1 (VCAM1) Biomarker Activity (AID 2283033).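 For outcome: cell-surface VCAM-1 protein measured by ELISA.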 The note with it: primary human endothelial cells (HUVEC); actives raise or lower the signal. Summed up:
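Endpoint derived from bidirectional fitting against DMSO controls of VCAM-1 ELISA signal in umbilical vein endothelial cells sampled at 24 h following treatment.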

Read-out in test [4]: Monokine induced gamma interferon (MIG), CXCL9 (gene 4283)
The experiment in a line: BSK_BE3C_MIG: BioMAP Diversity Plus: BE3C Assay for Monokine induced gamma interferon (MIG) Biomarker Activity (AID 2283035).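 Note: MIG protein measured by ELISA in BE3C cultures after 24 h of dosing.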 The note with it: primary human bronchial epithelial cells; actives raise or lower the signal. Summed up:
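MIG level was determined by ELISA after 24 h chemical treatment of primary human bronchial epithelial cells. Values were fitted bidirectionally with DMSO as the negative control and activity baseline.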

Read-out in test [5]: Transforming growth factor beta 1 (TGFb1), TGFB1 (gene 7040)
The experiment in a line: BSK_BE3C_TGFb1: BioMAP Diversity Plus: BE3C Assay for Transforming growth factor beta 1 (TGFb1) Biomarker Activity (AID 2283036;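 note: TGF-b1 protein level measured by ELISA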). The note with it: primary human bronchial epithelial cells; actives raise or lower the signal. Summed up:
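In this human primary bronchial epithelial system, an ELISA quantified TGF-b1 one day after dosing. Endpoint changes in either direction were fitted relative to DMSO.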

Read-out in test [6]: Plasminogen activator inhibitor-1 (PAI1), SERPINE1 (gene 5054)
The experiment in a line: BSK_BE3C_PAI1: BioMAP Diversity Plus: BE3C Assay for Plasminogen activator inhibitor-1 (PAI1) Biomarker Activity (AID 2283037). The note with it: primary human bronchial epithelial cells; actives raise or lower the signal. Summed up: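 PAI-1 biomarker levels in treated human bronchial epithelial cells are determined by ELISA at 24 h. Both increases and decreases relative to DMSO are fitted.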

Read-out in test [7]: urokinase plasminogen activator (uPA), PLAU (gene 5328)
The experiment in a line: BSK_BE3C_uPA: BioMAP Diversity Plus: BE3C Assay for urokinase plasminogen activator (uPA) Biomarker Activity (AID 2283038).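 Note: uPA protein level quantified by ELISA in cell cultures; uPA read one day after compound addition.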 The note with it: primary human bronchial epithelial cells; actives raise or lower the signal. Summed up:
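Human primary bronchial epithelial cells were exposed to chemical for 24 h, then uPA levels were measured by ELISA. Responses were fitted bidirectionally against DMSO as negative control and baseline. Parallel SRB staining of total protein gauged overt cytotoxicity.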

Read-out in test [8]: Urokinase-type plasminogen activator receptor (uPAR), PLAUR (gene 5329)
The experiment in a line: BSK_BE3C_uPAR: BioMAP Diversity Plus: BE3C Assay for Urokinase-type plasminogen activator receptor (uPAR) Biomarker Activity (AID 2283039).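 Note: cells exposed to compound for one day before measurement.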 The note with it: primary human bronchial epithelial cells; actives raise or lower the signal. Summed up:
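A uPAR ELISA serves as the readout, taken 24 h after treating primary human bronchial epithelial cells. Responses in either direction are fitted against DMSO, which defines baseline activity.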

Read-out in test [9]: Interleukin-6 (IL6), IL6 (gene 3569)
The experiment in a line: BSK_CASM3C_IL6: BioMAP Diversity Plus: CASM3C Assay for Interleukin-6 (IL6) Biomarker Activity for (AID 2283040). The note with it: primary human coronary artery smooth muscle cells; actives raise or lower the signal.

Read-out in test [10]: Tissue plasminogen activator (tPA), PLAT (gene 5327)
The experiment in a line: BSK_BE3C_tPA: BioMAP Diversity Plus: BE3C Assay for Tissue plasminogen activator (tPA) Biomarker Activity (AID 2283041).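 For outcome: tPA level quantified by ELISA one day after compound addition.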 The note with it: primary human bronchial epithelial cells; actives raise or lower the signal. Summed up: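 Bidirectional curve fitting relative to DMSO defined activity, with tPA detected by ELISA in chemically treated human bronchial epithelial primary cells at 24 hours.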

Read-out in test [11]: Interleukin-8 (IL8), CXCL8 (gene 3576)
The experiment in a line: BSK_CASM3C_IL8: BioMAP Diversity Plus: CASM3C Assay for Interleukin-8 (IL8) Biomarker Activity (AID 2283042).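 Note: IL-8 protein level quantified by ELISA.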 The note with it: primary human coronary artery smooth muscle cells; actives raise or lower the signal.

Read-out in test [12]: Human Leukocyte Antigen - DR isotype (HLADR), HLA-DRA (gene 3122)
The experiment in a line: BSK_CASM3C_HLADR: BioMAP Diversity Plus: CASM3C Assay for Human Leukocyte Antigen - DR isotype (HLADR) Biomarker Activity (AID 2283043).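 Note: cell-surface HLA-DR protein level quantified by ELISA.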 The note with it: primary human coronary artery smooth muscle cells; actives raise or lower the signal.

Read-out in test [13]: Macrophage colony-stimulating factor (MCSF), CSF1 (gene 1435)
The experiment in a line: BSK_CASM3C_MCSF: BioMAP Diversity Plus: CASM3C Assay for Macrophage colony-stimulating factor (MCSF) Biomarker Activity (AID 2283044).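 Note: M-CSF protein amount quantified by ELISA after 24 h exposure.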 The note with it: primary human coronary artery smooth muscle cells; actives raise or lower the signal.

Read-out in test [14]: Low-density lipoprotein receptor (LDLR), LDLR (gene 3949)
The experiment in a line: BSK_CASM3C_LDLR: BioMAP Diversity Plus: CASM3C Assay for Low-density lipoprotein receptor (LDLR) Biomarker Activity (AID 2283045).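 Note: LDLR protein level on the cell surface quantified by ELISA.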 The note with it: primary human coronary artery smooth muscle cells; actives raise or lower the signal.

Read-out in test [15]: Monocyte Chemoattractant Protein-1 (MCP1), CCL2 (gene 6347)
The experiment in a line: BSK_CASM3C_MCP1: BioMAP Diversity Plus: CASM3C Assay for Monocyte Chemoattractant Protein-1 (MCP1) Biomarker Activity (AID 2283046).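 Note: MCP-1 level quantified by ELISA 24 h after dosing.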 The note with it: primary human coronary artery smooth muscle cells; actives raise or lower the signal.

The nature of test [16]: BSK_CASM3C_Proliferation: Cell Proliferation Assessment in the BioMAP Diversity Plus: CASM3C Assay (AID 2283047).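 Note: sulforhodamine B total protein stain as relative cell number at 560 nm; sub-confluent cells exposed 48 h before staining; fitted both ways against DMSO so gain or loss of cell number.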 The note with it: primary human coronary artery smooth muscle cells.
Read-out in test [17]: Monokine induced gamma interferon (MIG), CXCL9 (gene 4283)
The experiment in a line: BSK_CASM3C_MIG: BioMAP Diversity Plus: CASM3C Assay for Monokine induced gamma interferon (MIG) Biomarker Activity (AID 2283048). The note with it: primary human coronary artery smooth muscle cells; actives raise or lower the signal.

Read-out in test [18]: serum amyloid A (SAA), SAA1 (gene 6288)
The experiment in a line: BSK_CASM3C_SAA: BioMAP Diversity Plus: CASM3C Assay for serum amyloid A (SAA) Biomarker Activity (AID 2283049).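 Note: SAA protein level quantified by ELISA.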 The note with it: primary human coronary artery smooth muscle cells; actives raise or lower the signal.

The nature of test [19]: BSK_CASM3C_SRB: Viability Assessment in the BioMAP Diversity Plus: CASM3C Assay (AID 2283050).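 Note: total protein by SRB staining as cytotoxicity measure in parallel cultures.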 The note with it: primary human coronary artery smooth muscle cells.

Results on seven molecules are retold here after PubChem BioAssay (EPA / NIEHS).

The structures appear in SMILES notation. The source made the active and inactive calls. Rule for the calls: active = hit-call score of the fitted dose curve at least 0.9, where 1 is the maximum; inactive = score below 0.9.

Turning to `O=[N+]([O-])C(CO)(CO)CO`, the outcome in test [1], in test [2], in test [3], in test [4], in test [5] and in [6] was inactive. The outcome in test [7], in [8], in test [9], in test [10], in test [11] and in test [12] was inactive. The result in test [13], in test [14], in test [15], in test [16], in test [17] and in [18] was inactive. In addition, in test [19], the outcome was inactive.
As for `CCCCc1ccc2c(n1)[C@@H](c1ccc(OC)cc1C[C@H](C)C(=O)O)[C@H](C(=O)O)[C@H]2c1ccc2c(c1)OCO2`, the result in test [1], in test [2], in test [3], in [4], in [5] and in test [6] was inactive. The result in test [7], in [8], in [9], in [10], in test [11] and in test [12] was inactive. Further, the outcome in [13], in [14], in test [15], in test [16], in [17] and in [18] was inactive. The outcome in [19] was inactive.
As for `CCCc1cc(=O)[nH]c(=S)[nH]1`, the result in test [1], in test [2], in test [3], in test [4], in test [5] and in [6] was inactive. The result in test [7], in test [8], in [9], in test [10], in [11] and in test [12] was inactive. The outcome in test [13], in test [14], in test [15], in test [16], in test [17] and in [18] was inactive. Moreover, in test [19], the outcome was inactive.
Take `CCCCCCCCCCCCCO`: the AC50 is 30.6 µM (active) in test [1]; 36.1 µM (active) in [3]; 26.9 µM (active) in test [10]; 34.5 µM (active) in test [13]; 33.3 µM (active) in test [15]; 34.2 µM (active) in test [16]. Also, the AC50 in test [19] was 34.4 µM (active). Moreover, the result in test [2], in [4], in test [5], in test [6], in [7] and in test [8] was inactive. Moreover, the outcome in test [9], in test [11], in [12], in test [14], in [17] and in [18] was inactive.
In the case of `Cc1cc(=O)[nH]c(=S)[nH]1`, the result in test [1], in test [2], in [3], in test [4], in test [5] and in test [6] was inactive. Moreover, the result in [7], in [8], in [9], in [10], in test [11] and in [12] was inactive. Further, the outcome in [13], in test [14], in [15], in [16], in test [17] and in [18] was inactive. The outcome in test [19] was inactive.
Consider `Cc1ccc(C)c(C)c1`, for which the result in [1], in test [2], in test [3], in test [4], in test [5] and in test [6] was inactive. The outcome in test [7], in test [8], in test [9], in [10], in [11] and in test [12] was inactive. The result in [13], in test [14], in [15], in test [16], in test [17] and in test [18] was inactive. Further, the outcome in test [19] was inactive.
Regarding `NCC1(Cc2noc(=O)[nH]2)CCCCC1`, the result in [1], in [2], in test [3], in [4], in test [5] and in test [6] was inactive. The outcome in test [7], in test [8], in test [9], in test [10], in test [11] and in test [12] was inactive. For the same molecule, the result in test [13], in test [14], in test [15], in test [16], in test [17] and in test [18] was inactive. In [19], the outcome was inactive.
